The values below come from PMC5540273 (PLoS ONE, 2017).
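Note: KINOMEscan kinase panel screen.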

The assay relates to MUSK. To be noted: concentration: 1 μM, replicates: in singlicate; n = 1.
As for `O=C(O)C(F)(F)F.O=C(O)C(F)(F)F.O=c1[nH]ccc2nc(N[C@@H]3CCCNC3)nc(Nc3ccc(S(=O)(=O)N4CCOCC4)cc3)c12` [GSK2177277], the “%Inh” value is 98.2%. As for `COc1cc(Nc2nccc(N3CCC(NC(=O)c4cc5ccccc5s4)C3)n2)cc(OC)c1OC` (stereo not shown) [GSK1379760], the figure is 1%; as for `CN1CCN(Cc2cccc(-c3ccc4c(Nc5ccc(Oc6ccccc6)cc5)ccnc4c3)c2)CC1` [GW578342], 17%. To `Fc1ccc(-c2ncn(C3CCNCC3)c2-c2ccnc(Oc3ccc(-c4ccccc4)cc3)n2)cc1` [SB-245391] belongs 40%. With `Cc1ccc(S(=O)(=O)Nc2ccc(Nc3nccc(Nc4cccc5[nH]ncc45)n3)cc2)cc1` [GSK581271], the “%Inh” value is reported as 12%. Turning to `COC(=O)Nc1nc2ccc(Oc3ccc(NC(=O)Nc4cc(C(F)(F)F)ccc4F)cc3)cc2n1C.Cl` [GW692089], the “%Inh” value was 98.5%. As for `O=C(Nc1n[nH]c2nc(-c3ccc(O)cc3)ccc12)C1CC1` [SB-710363], the figure is 0%; as for `CNC(=O)c1ccccc1Nc1nc(Nc2ccc(N3CCOCC3)cc2)ncc1Cl.Cl` [GSK1576028], 74%. To `Cl.NC(=O)c1cccc(Nc2nccc(Nc3ccc(Oc4c(Cl)cccc4Cl)c(Cl)c3)n2)c1` [GW659009] belongs 5%. As for `COc1cc(Nc2nccc(-c3c(-c4cccc(NC(=O)c5c(F)cccc5F)c4)nn4ccccc34)n2)cc(OC)c1OC` [GSK323521], the “%Inh” value stood at 23%. To `Cn1cc(-c2ccc3c(c2)CCN3C(=O)Cc2cccc(F)c2)c2c(N)ncnc21` [GSK2603358] belongs 5%; to `Cc1cccc(Nc2nc(N[C@H]3CCNC3)ncc2C(N)=O)c1.Cl` [GSK2197149], 0%.

With `c1ccc(-c2n[nH]cc2Nc2ccnc3ccccc23)nc1` [GW694077], the “%Inh” value is given as 7%.

Consider `CN(C)Cc1ccc(-c2ccc3c(Nc4ccc(Oc5ccccn5)cc4)ccnc3c2)o1` [GW567148], for which the “%Inh” value is 0%.

In the case of `CCS(=O)(=O)c1ccc(OC)c(Nc2nccc(-c3c(-c4cccc(NC(=O)c5c(F)cccc5F)c4)nn4ncccc34)n2)c1` [GSK326180], the “%Inh” value worked out at 11%. `COc1cccc(C2=C(Nc3ccc(Cl)c(C(=O)O)c3)C(=O)NC2=O)c1` [SB-390769]: the “%Inh” value amounted to 17%. Take `COc1cccc(NC(=O)NC2CCN(c3ccnc(Nc4cc(OC)c(OC)c(OC)c4)n3)C2)c1` (stereo not shown) [GSK1379763]: the “%Inh” value came out at 5%. As for `Cc1ccc(C)c(NC(=O)NC2CCN(c3ccnc(Nc4ccc(F)cc4)n3)C2)c1` (stereo not shown) [GSK1379720], the figure is 5%; as for `Cc1ccc(F)c(C(=O)Nc2cccc(-c3nn4ccccc4c3-c3ccnc(Nc4cccc(F)c4)n3)c2)c1F` [GSK361061], 22%; as for `Cc1occc1-c1ncc(OC[C@@H](N)Cc2c[nH]c3ccccc23)cc1-c1ccc2[nH]nc(C)c2c1.O=C(O)C(F)(F)F` [GSK682037], 7%. To `COc1ccc(Nc2nccc(N3CCC(NC(=O)Nc4cccc(OC)c4)C3)n2)cc1` (stereo not shown) [GSK1379742] belongs 8%. Regarding `CC(=O)N1CCN(c2ccc(Nc3nccc(-c4sc(C(C)C)nc4-c4cccc(NS(=O)(=O)c5cccc(Cl)c5)c4)n3)cn2)CC1` [GSK1660437], the “%Inh” value stood at 14%. On to `Nc1ncnc2c1nc(-c1ccccc1)n2-c1ccccc1` [SKF-97293], for which the “%Inh” value is 11%. As for `O=C(NC1CCN(c2ccnc(Nc3ccc(F)cc3)n2)C1)c1cc2ccccc2s1` (stereo not shown) [GSK1379716], the figure is 21%; as for `COc1cccc(C(=O)Nc2cccc(Oc3ccc4nc(NC(=O)C5CC5)cn4n3)c2)c1`, 0%; as for `Cl.Cl.NCC(C(=O)Nc1cc(Br)c(-c2ccnc3[nH]ccc23)s1)c1ccccc1` (stereo not shown) [GSK1269851], 1%. Take `Cn1cc(-c2ccc3c(c2)CCN3C(=O)Cc2cccc(Cl)c2)c2c(N)ncnc21` [GSK2606590]: the “%Inh” value is on record as 29%. For `COc1cc(Nc2ncc3c(C)nc(-c4cc5ccccc5[nH]4)n3n2)cc(OC)c1OC` [GW869516], the “%Inh” value came out at 47%. For the molecule `O=C(Nc1cccc(-c2nn3ccccc3c2-c2ccnc(Nc3cccc(F)c3)n2)c1)c1c(F)ccc(F)c1Cl` [GSK357952], the “%Inh” value is 11%. As for `C[C@@H](Oc1cc(-n2cnc3cc(-c4ccnc(NCCS(C)(=O)=O)c4)ccc32)sc1C(N)=O)c1ccccc1Cl` [GSK907232], the figure is 30%. On to `COc1cccc(-c2ccc3c(NC(=O)C4CC4)n[nH]c3n2)c1` [SB-710903], for which the “%Inh” value is on record as 0%. Regarding `Cc1ccc(C(=O)N2CC[C@@H](O)C2)cc1-n1c(C)cc(OCc2ccc(F)cc2F)c(Br)c1=O`, the “%Inh” value is reported as 9%.

With `Cl.c1ccc(-c2ccc3c(Nc4ccc5[nH]ccc5c4)ccnc3c2)nc1` [GW440138], the “%Inh” value was found to be 0%.

Consider `CCc1ccc(-c2ccc3c(c2)-c2c(cnn2C)S(=O)(=O)N3C)cc1`, for which the “%Inh” value was 14%.

Regarding `COc1ccc(Nc2nccc(NCCNC(=O)c3cc4ccccc4s3)n2)cc1` [GSK1379896], the “%Inh” value is 8%.

Regarding `Nc1ncc(-c2ccc3nccc(-c4ccncc4)c3c2)cc1S(=O)(=O)N1CCOCC1` [GSK1627798], the “%Inh” value is on record as 0%. As for `O=C(Nc1n[nH]c2cc(-c3ccoc3)ccc12)C1CC1` [SB-738481], the figure is 0%.
